Measured values from PubChem BioAssay (NCATS).
Records with an inconclusive call do not appear. Entries that show only a call come without a potency. Calls of active or inactive are those of the source. Unless noted, calls come from the whole dose curve; as a rule, active = well fitted curve in the direction sought with a large enough effect; inconclusive = small, poorly fitted or top-dose-only effect, or another doubt; inactive = no such curve, though single readings can be large; an effect the other way counts as inactive or inconclusive.

Legend:
[1] = target: Glutathione peroxidase 1 (Homo sapiens) (UniProt P07203); experiment: Primary qHTS Assay for Inhibitors of Recombinant Selenoprotein Glutathione Peroxidase 1 (GPX1) (AID 1845191); note: nearly all actives have a fitted effect of over 65% in size; note: potency is the fitted concentration of half-maximal effect
In short: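 GR-coupled assay: compounds preincubated 30 min at room temperature with GPX1, then reaction started with CHP; final 10 nM GPX1, 1 mM GSH, 0.5 mM CHP, 0.5 mM NADPH, 100 nM GR, 0.01% BSA, pH 7.5 Tris buffer. NADPH fluorescence (340/450 nm) read at 0 and 15 min.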

[2] = target: Phospholipid hydroperoxide glutathione peroxidase GPX4 (Homo sapiens) (UniProt P36969); experiment: Primary qHTS Assay for Inhibitors of Recombinant Selenoprotein Glutathione Peroxidase 4 (GPX4) (AID 1845192); note: nearly all actives have a fitted effect of over 65% in size; note: potency is the fitted concentration of half-maximal effect
In short: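 GR-coupled assay: recombinant GPX4 preincubated 30 min with compound at room temperature; final 200 nM GPX4, 1 mM GSH, 0.5 mM cumene hydroperoxide, 0.5 mM NADPH, 100 nM GR, 0.01% BSA, pH 7.5 Tris. NADPH fluorescence (340/450 nm) read at 0 and 15 min.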

[3] = Primary fluorescence-based thiol-reactive (MSTI) qHTS assay for identification of artifact compounds. (AID 1845221);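 note: thiol-reactive compounds lower the probe fluorescence signal; nearly all actives have a fitted effect of over 65% in size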
In short: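 MSTI probe at 4 uM final in 2% DMSO/PBS pH 7.4; compounds, 1 h at room temperature in dark. Fluorescence Ex/Em 525/598 nm, normalised to Acetyl-MSTI and MSTI, fitted to 4-parameter Hill.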

[4] = test system: Nanoluciferase (engineered Oplophorus gracilirostris luciferase); experiment: Primary Nanoluciferase (NLuc) qHTS assay for identification of artifact compounds. (AID 1845222);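 note: NLuc secreted into diluted conditioned medium of S16 cells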
In short: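 S16 cell supernatant NLuc, 1:55; cpds qHTS; 15 min RT dark; Nano-Glo substrate 1:100, 5 min; luminescence; Hill fit of % inhibition.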

[5] = Primary redox qHTS assay for identification of artifact compounds. (AID 1845223)
In short: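 Amplex Red (25 uM) and HRP (250 mU/mL) in HBSS, with compounds for 15 min, then 250 uM DTT for 30 min, room temperature, dark. Fluorescence 525/598 nm read; normalized to DMSO and 10 uM DA3003; Hill fit.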

[6] = qHTS drug screen for cell cycle checkpoint inhibitors in PARPi-resistant BRCA-mutant ovarian cancer cell lines. (AID 1963452; calls by dose curve); details: PEO1/OlaR viability, CellTiter-Glo luminescence, 96 h, stronger effect = lower value
In short: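 PEO1, PEO4 and PEO1/OlaR ovarian cancer cells, 600 per well, exposed 96 h at 37C to a dilution series. Viability read by CellTiter-Glo luminescence, normalized to DMSO and empty wells; activity summarized as Z-AUC.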

[7] = qHTS profiling for inhibitors of Plasmodium falciparum proliferation (AID 504749); note: nearly all actives have a fitted effect of over 60% in size; note: potency is the fitted concentration of half-maximal effect; details: P. falciparum in erythrocytes, SYBR Green DNA, 72 h, at 28.7 µM (top of the series)
In short: (§1)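 Readout was DNA-dye fluorescence from lysed cultures, ex 485/em 535 nm. Parasitized red cells had grown 72 h with compound; data scaled between 0.29 uM artemisinin and DMSO wells and corrected using vehicle-only plates.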

3D7 = experiment: as above; details: P. falciparum in erythrocytes, SYBR Green DNA, 72 h; series mostly up to 28.7 µM
In short: as §1

7G8 = experiment: as above; details: P. falciparum in erythrocytes, SYBR Green DNA, 72 h; series mostly up to 28.7 µM
In short: as §1

[8] = measured here: PEO1 parental Z-AUC

Chain of Glutathione peroxidase 1 (Homo sapiens) (P07203 whole entry, looked up): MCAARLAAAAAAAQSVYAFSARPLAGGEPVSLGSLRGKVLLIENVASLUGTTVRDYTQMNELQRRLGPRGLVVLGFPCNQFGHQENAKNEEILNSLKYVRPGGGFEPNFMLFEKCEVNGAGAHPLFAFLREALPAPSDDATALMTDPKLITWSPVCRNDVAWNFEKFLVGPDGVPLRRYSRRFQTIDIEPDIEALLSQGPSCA
Chain of Phospholipid hydroperoxide glutathione peroxidase GPX4 (Homo sapiens) (P36969 whole entry, looked up): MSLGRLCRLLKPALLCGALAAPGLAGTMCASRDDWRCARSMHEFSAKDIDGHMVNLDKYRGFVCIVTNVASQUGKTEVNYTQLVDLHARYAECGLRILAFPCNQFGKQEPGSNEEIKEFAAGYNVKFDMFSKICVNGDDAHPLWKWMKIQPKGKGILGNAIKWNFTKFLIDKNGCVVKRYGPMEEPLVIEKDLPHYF

## CCCCC(=O)O[C@H]1CC[C@H]2[C@@H]3CCc4cc(O)ccc4[C@H]3CC[C@]12C
[1]
  Potency: inactive
[2]
  Potency: inactive

## CNCC(O)c1ccc(OC(=O)C(C)(C)C)c(OC(=O)C(C)(C)C)c1 (stereo not given)
[1]
  Potency: inactive
[2]
  Potency: inactive

## C=C1[C@H](CO)[C@@H](O)C[C@@H]1n1cnc2c(=O)[nH]c(N)nc21
[1]
  Potency: inactive
[2]
  Potency: inactive
[3]
  outcome: inactive
[4]
  outcome: inactive
[5]
  outcome: inactive
[6]
  Z-AUC: 1.7 (inactive)
[6]; [8]
  Z-AUC: 1.15
[6]; measured here: PEO4 Z-AUC
  Z-AUC: 1.37

## C[C@H]1O[C@@H](O[C@H]2[C@@H](O)C[C@H](O[C@H]3[C@@H](O)C[C@H](O[C@H]4CC[C@@]5(C)[C@H](CC[C@@H]6[C@@H]5C[C@@H](O)[C@]5(C)[C@@H](C7=CC(=O)OC7)CC[C@]65O)C4)O[C@@H]3C)O[C@@H]2C)C[C@H](O)[C@@H]1O
[1]
  Potency: inactive
[2]
  Potency: inactive
[3]
  outcome: inactive
[4]
  outcome: inactive
[5]
  outcome: inactive
[6]
  Z-AUC: -1.16 (inactive)
[6]; [8]
  Z-AUC: -1.92
[6]; measured here: PEO4 Z-AUC
  Z-AUC: -1.33
[7]; parasite line A
  activity, negative = inhibition: -10.9% (inactive)
[7]; parasite line B
  activity, negative = inhibition: 10.4% (inactive)
3D7
  Potency: inactive
7G8
  Potency: 11.2 µM (active)

## C[S+](C)CCC(N)C(=O)O (stereo not given)
[1]
  Potency: inactive
[2]
  Potency: inactive

## CO[C@H]1C[C@@H]2CC[C@@H](C)[C@@](O)(O2)C(=O)C(=O)N2CCCC[C@H]2C(=O)O[C@H]([C@H](C)C[C@@H]2CC[C@@H](OC(=O)C(C)(CO)CO)[C@H](OC)C2)CC(=O)[C@H](C)/C=C(\C)[C@@H](O)[C@@H](OC)C(=O)[C@H](C)C[C@H](C)/C=C/C=C/C=C/1C
[1]
  Potency: inactive
[2]
  Potency: inactive
[3]
  outcome: inactive
[4]
  outcome: inactive
[5]
  outcome: inactive
[6]
  Z-AUC: -1.22 (inactive)
[6]; [8]
  Z-AUC: -1.04
[6]; measured here: PEO4 Z-AUC
  Z-AUC: -0.64
[7]; parasite line A
  activity, negative = inhibition: 5.02% (inactive)
[7]; parasite line B
  activity, negative = inhibition: 6.39% (inactive)
3D7
  Potency: inactive
7G8
  Potency: inactive

## C[C@H](NCCc1ccc(O)cc1)[C@H](O)c1ccc(O)cc1
[1]
  Potency: inactive
[2]
  Potency: inactive

## CN1CCN(C(c2ccccc2)c2ccc(Cl)cc2)CC1 (stereo not given)
[1]
  Potency: inactive
[2]
  Potency: inactive

## C=C1CC[C@H](O)CC1=C/C=C1\CCC[C@]2(C)[C@@H]([C@H](C)CCCC(C)(C)O)CC[C@@H]12
[1]
  Potency: inactive
[2]
  Potency: 14.1 µM (active)

## CCCCC(O)c1ccccc1 (stereo not given)
[1]
  Potency: inactive
[2]
  Potency: inactive

## CC(O)[C@H]1CC[C@H]2[C@@H]3CC[C@@H]4C[C@@H](O)CC[C@]4(C)[C@H]3CC[C@]12C (stereo not given in full)
[1]
  Potency: inactive
[2]
  Potency: inactive

## CCN(CC)CCOCCOC(=O)C(CC)(CC)c1ccccc1
[1]
  Potency: inactive
[2]
  Potency: inactive
[3]
  outcome: inactive
[4]
  outcome: inactive
[5]
  outcome: inactive

## NC[C@H]1O[C@H](O[C@H]2[C@H](O)[C@@H](O[C@H]3O[C@H](CO)[C@@H](O)[C@H](N)[C@H]3O)[C@H](N)C[C@@H]2N)[C@H](O)[C@@H](O)[C@@H]1O
[1]
  outcome: inactive [at 4.49 µM]
[2]
  outcome: inactive [at 4.52 µM]

## NS(=O)(=O)c1cc2c(cc1Cl)NC(Cc1ccccc1)NS2(=O)=O (stereo not given)
[1]
  Potency: inactive
[2]
  Potency: inactive

## CN(C)CCC(O)(c1ccccc1)c1ccccc1Cl (stereo not given)
[1]
  Potency: inactive
[2]
  Potency: inactive

## COc1ccc(C[C@H](C)NC[C@@H](O)c2ccc(O)c(NC=O)c2)cc1
[1]
  Potency: inactive
[2]
  Potency: inactive
[3]
  outcome: inactive
[4]
  outcome: inactive
[5]
  outcome: inactive

## OCCN1CCN(CC/C=C2/c3ccccc3Sc3ccc(Cl)cc32)CC1
[1]
  Potency: inactive
[2]
  Potency: inactive

## NC(=O)[C@@H]1C[C@]2(NC(=O)NC2=O)c2cc(F)ccc2O1
[1]
  Potency: inactive
[2]
  Potency: inactive

## COc1ccc2c(c1)N(C[C@H](C)CN(C)C)c1ccccc1S2
[1]
  Potency: inactive
[2]
  Potency: inactive

## NCCCC[C@H](N)C(=O)O
[1]
  outcome: inactive [at 0.4 µM]
[2]
  outcome: inactive [at 0.409 µM]

## O=[N+]([O-])O[C@@H]1CO[C@H]2[C@@H]1OC[C@@H]2O
[1]
  Potency: inactive
[2]
  Potency: inactive

## NC(=O)OCC(O)COc1ccc(Cl)cc1 (stereo not given)
[1]
  Potency: inactive
[2]
  Potency: inactive

## CO[C@@H]1[C@H](OC(=O)/C=C/C=C/C=C/C=C/C(=O)O)CC[C@]2(CO2)[C@H]1[C@@]1(C)O[C@@H]1CC=C(C)C
[1]
  Potency: inactive
[2]
  Potency: 14.1 µM (active)

## CC(C)(C)C(=O)OCC(=O)[C@H]1CC[C@H]2[C@@H]3CCC4=CC(=O)CC[C@]4(C)[C@H]3CC[C@]12C
[1]
  Potency: inactive
[2]
  Potency: inactive

## CC(C)(C)NCC(O)c1ccc(O)c(CO)n1 (stereo not given)
[1]
  Potency: inactive
[2]
  Potency: 12.6 µM (active)

## CC(=O)Nc1ccc(NC(=S)NC(=O)c2ccc(C(C)(C)C)cc2)cc1
[1]
  Potency: inactive
[2]
  Potency: inactive
[3]
  outcome: inactive
[4]
  outcome: inactive
[5]
  outcome: inactive
[7]; parasite line B
  activity, negative = inhibition: -2.21% (inactive)
3D7
  Potency: 11.2 µM (active)
7G8
  Potency: 8.91 µM (active)

## C=CC1=C(C(=O)O)N2C(=O)[C@@H](NC(=O)/C(=N\O)c3csc(N)n3)[C@H]2SC1 (stereo in doubt)
[1]
  Potency: 11.4 µM (active)
[2]
  Potency: inactive

## CCOC(=O)Oc1c(OC)cc(C(=O)O[C@@H]2C[C@@H]3CN4CCc5c([nH]c6cc(OC)ccc56)[C@H]4C[C@@H]3[C@H](C(=O)OC)[C@H]2OC)cc1OC
[1]
  Potency: inactive
[2]
  Potency: 15.8 µM (active)

## C=C[C@]1(C)C[C@@H](OC(=O)CSCCN(CC)CC)[C@]2(C)[C@H](C)CC[C@]3(CCC(=O)[C@H]32)[C@@H](C)[C@@H]1O
[1]
  Potency: inactive
[2]
  Potency: inactive

## Nc1nc2c(c(=O)[nH]1)N(C=O)C(CNc1ccc(C(=O)N[C@@H](CCC(=O)O)C(=O)O)cc1)CN2 (stereo not given in full)
[1]
  activity, negative = inhibition: -12.1% [at 0.4 µM] (inactive)
[2]
  activity change, negative = inhibition: -4.6% [at 0.409 µM] (inactive)

## CC(C)C[C@H](NC(=O)[C@@H](COC(C)(C)C)NC(=O)[C@H](Cc1ccc(O)cc1)NC(=O)[C@H](CO)NC(=O)[C@H](Cc1c[nH]c2ccccc12)NC(=O)[C@H](Cc1cnc[nH]1)NC(=O)[C@@H]1CCC(=O)N1)C(=O)N[C@@H](CCCN=C(N)N)C(=O)N1CCC[C@H]1C(=O)NNC(N)=O
[1]
  Potency: inactive
[2]
  Potency: inactive
